Screens from PubChem.
DT40 TDP1 no CPT = qHTS for Inhibitors of human tyrosyl-DNA phosphodiesterase 1 (TDP1): qHTS in cells in absence of CPT. DT40 Tdp1-/- hTDP1 cells, no CPT, ATP luminescence, 48 h. Potency, µM (titrated, usually from 46.2 µM), for inactives: at the highest dose activity change, negative = growth inhibition, most hits filed as inhibitors. 420,000 compounds, 15% hits; also: potency is read from the fitted curve at half-maximal effect; nearly all actives have a fitted effect of over 55% in size
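Luminescent ATP content (CellTiter-Glo) served as the growth readout. Knockout chicken DT40 cells expressing human TDP1 were exposed to compounds without camptothecin for a minimum 48 hr at 37 °C.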
DT40 TDP1 CPT = DT40-hTDP1 cell growth loss with CPT. Potency, µM (highest dose often 46.2 µM), inactives show top-dose activity change, negative = growth inhibition, actives largely listed as inhibitors. AID 686979. chicken DT40 Tdp1-/-;hTDP1 cells + 20 nM CPT, ATP luminescence, 48 h. 420,000 compounds, 12% hits; also: potency is read from the fitted curve at half-maximal effect; nearly all actives have a fitted effect of over 55% in size
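Chicken DT40 Tdp1-/- cells stably complemented with human TDP1 were seeded at 400 cells/well in medium containing 20 nM camptothecin, exposed to pin-transferred compounds, and grown at 37 °C for at least 48 hr. Viability was read as ATP luminescence.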
IL1B secr inh = blocks inflammasome-driven IL-1 beta release | 360,000 compounds, 4.7% hits | activity change, % at 57.5 µM | AID 743279 | THP-1 LPS/ATP IL-1B secretion, AlphaLISA, 16 h; stronger effect = lower value; in the data active = activity change below about -50%; inconclusive = mostly about -30% to -49%
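Secreted IL-1B measured by AlphaLISA bead assay after 16 h compound exposure of THP-1 cells; compounds (final up to 57.5 uM) added 1 h before LPS (250 ng/mL) and ATP (1.25 mM) stimulation; lower signal means less secretion.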
VP16 counter = inhibits Gal4-VP16 luciferase reporter, ROR gamma counter-screen. Drosophila S2 Gal4-VP16 UAS-luciferase, luminescence, 20 h. Potency, µM (series often up to 53.6 µM), for the others: top-dose activity, negative = inhibition, actives largely listed as inhibitors. 310,000 compounds, 3.5% hits. AID 2546;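 also: Gal4-VP16 expression switched on by copper sulfate through the metallothionein promoter; potency is read from the fitted curve at half-maximal effect; nearly all actives have a fitted effect of over 50% in size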
RORgamma inh = ROR gamma (mouse) transcription inhibition; P51450; Drosophila S2 Gal4-RORgamma UAS-luciferase reporter, 20 h; Potency, µM (doses to about 53.6 µM), inactives show at the top dose activity change, negative = inhibition, hits mostly inhibitors; 310,000 compounds, 5.4% hits; AID 2551; also: potency is read from the fitted curve at half-maximal effect; nearly all actives have a fitted effect of over 60% in size
Target sequence (P51450 whole entry, looked up, the tested form may be a part): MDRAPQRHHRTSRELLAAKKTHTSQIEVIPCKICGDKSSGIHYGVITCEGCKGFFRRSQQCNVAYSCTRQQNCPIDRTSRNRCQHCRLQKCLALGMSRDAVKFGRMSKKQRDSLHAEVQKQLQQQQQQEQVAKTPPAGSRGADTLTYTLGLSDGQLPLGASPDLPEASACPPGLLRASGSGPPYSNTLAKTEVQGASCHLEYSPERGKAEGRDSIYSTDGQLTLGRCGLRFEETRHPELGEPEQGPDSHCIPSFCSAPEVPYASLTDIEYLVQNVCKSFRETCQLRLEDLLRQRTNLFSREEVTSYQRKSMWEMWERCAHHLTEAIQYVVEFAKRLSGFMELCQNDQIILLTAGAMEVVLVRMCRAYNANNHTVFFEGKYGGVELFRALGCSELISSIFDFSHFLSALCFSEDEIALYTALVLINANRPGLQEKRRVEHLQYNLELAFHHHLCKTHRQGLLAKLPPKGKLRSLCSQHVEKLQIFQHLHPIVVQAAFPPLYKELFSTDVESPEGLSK
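Schneider cells (Drosophila), stable Gal4 DBD–ROR gamma + UAS-luc; 1 hr cmpd preincubation; Cu2+ induction 700 uM final; 20 hr ambient; luminescence.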
LDHA block = LDHA (human) enzyme inhibition; purified LDHA, NADH/diaphorase-resazurin fluorescence; stronger effect = lower value; activity change, % (values are at about 110 or 230 µM); 480,000 compounds, 0.15% hits; in the data active = activity change below about -30%; inconclusive = mostly about -25% to -30%;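 also: plate controls were DMSO wells for no effect and wells without enzyme for full effect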
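Remaining NADH was detected by diaphorase (0.133 mg/mL) converting 37 µM resazurin to fluorescent resorufin, read at 0 and 20 minutes. The preceding 5-minute room-temperature reaction used 2 nM LDHA, 0.2 mM sodium pyruvate and 0.06 mM NADH at pH 7.4.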
* hit, by the source's call; ? = inconclusive; nt = no result given. Only some compounds are listed: those with a hit (about 18% of all), similar ones and a draw of the others. Unless noted, calls follow the shape of the dose curve; as a rule, active = well fitted curve in the direction sought with a large enough effect; inconclusive = small, poorly fitted or top-dose-only effect, or another doubt; inactive = no such curve, though single readings can be large; an effect the other way counts as inactive or inconclusive. Unless noted, % is scaled to controls: 0 for no effect and ±100 for the full control effect.

SMILES	DT40 TDP1 no CPT	DT40 TDP1 CPT	IL1B secr inh	VP16 counter	RORgamma inh	LDHA block
CC(C)c1ccccc1OCC(=O)Nc1ccccc1C(=O)N1CCOCC1	16µM*	16µM*	-11	-2%	4%	5
CN(CC(=O)NC1(C#N)CCCCC1)Cc1ccc(C(F)(F)F)cc1	nt	nt	nt	nt	nt	4
Cc1cc2nc(-c3ccco3)c(CC(C)(C)C)n2c(C)c1Br	23µM*	23µM*	-7	nt	nt	6
CCOCCCNCc1cn(-c2ccc(F)cc2F)nc1-c1ccccc1C	16µM*	15µM*	-77*	-4%	-36%	-6
O=C(N/N=C/c1c(Cl)cccc1Cl)c1ccc(F)cc1	-17%	-10%	23	-1%	11µM*	-12
O=C(CNCC1CCCCC1)Nc1ccccc1N1CCCCC1	?	?	-2	-6%	-23%	-11
CCCCCCCOc1ccc(S(=O)(=O)c2ccc(OCCCCCCC)cc2)cc1	nt	nt	nt	nt	nt	6
COc1ccccc1CNC(=O)c1nc(COc2c(C)occc2=O)no1	nt	nt	nt	nt	nt	0
CC(NC(=O)c1ccccc1)C1CCCO1 (stereo unspecified)	nt	nt	nt	nt	nt	-3
O=c1c2ccccc2nc(-c2ccccc2)n1Cc1ccco1	?	-16%	-1	12%	33%	-7
Cc1cccc(S(=O)(=O)Nc2nc3ccccc3nc2Nc2ccccc2F)c1	nt	nt	nt	nt	nt	-2
O=c1c2cccnc2[nH]c(=S)n1Cc1ccccc1	-13%	4%	15	4µM*	10µM*	-8
O=C(Nc1nc(-c2ccccn2)cs1)C1COc2ccccc2O1 (stereo unspecified)	5.2µM*	3.3µM*	94	0.2µM*	0.89µM*	4
CCN(C(=O)Cn1cc(C(=O)OC)c2ccccc21)c1ccccc1	nt	nt	nt	nt	nt	8
COC(=O)c1ccc(OC(=O)c2ccc(OC)c(Br)c2)cc1	nt	nt	nt	nt	nt	0
COc1ccc(OC)c(CNS(=O)(=O)c2ccc(-c3cc(C(F)(F)F)on3)s2)c1	8.2µM*	8.2µM*	nt	nt	nt	-5
C=C(C)CNC(=S)Nc1sc2c(c1C(=O)OCC)CC(C)(C)OC2	16µM*	23µM*	20	1.4µM*	1.4µM*	0
CSc1ccc(/C=C/C(=O)c2ccccc2)cc1	nt	nt	nt	nt	nt	4
O=C(Nc1cnn(Cc2ccc(Cl)cc2)c1)c1ccc([N+](=O)[O-])cc1	?	?	?	2%	?	0
COc1cc(/C=C/c2nc(C#N)c(N3CCCC3)o2)cc(OC)c1OC	nt	nt	nt	nt	nt	-1
CCOc1ccccc1CNCc1ccc(F)cc1	?	-3%	-51*	5%	15%	-6
COCCCNC(=O)CCc1c(C)nc2cc(-c3ccc(Cl)cc3)nn2c1C	?	18µM*	nt	nt	nt	-10
CCc1nnc(Cn2cnc3scc(-c4ccc(Cl)cc4)c3c2=O)o1	nt	nt	nt	nt	nt	0
COc1ccc(-c2cc(NC(=O)c3ccc(S(=O)(=O)NCC4CCCO4)cc3)ccc2OC)cc1 (stereo unspecified)	nt	nt	nt	nt	nt	16
Cc1ccc(C(=O)C(C#N)C(=O)NC2CCCCC2)cc1C (stereo unspecified)	nt	nt	nt	nt	nt	0
SMILES	DT40 TDP1 no CPT	DT40 TDP1 CPT	IL1B secr inh	VP16 counter	RORgamma inh	LDHA block
COc1cccc(NC(=O)CN(C)C(=O)c2ccc(OCc3ccccc3)c(OC)c2)c1	-4%	3%	-9	nt	nt	0
CCC1CCCCN1C(=O)CN1C(=O)N(c2cc(Cl)ccc2C)S(=O)(=O)c2ccccc21 (stereo unspecified)	nt	nt	nt	nt	nt	1
COc1cc(/C=C/c2nc(C#N)c(N3CCCCCC3)o2)cc(OC)c1OC	16µM*	15µM*	nt	nt	nt	5
CC(C)CNC(=O)C1(C)CCCN1C(=O)Cc1cccc2ccccc12 (stereo unspecified)	8.2µM*	9.2µM*	35	nt	nt	-8
COc1cccc(CSC2=NS(=O)(=O)c3ccccc3N2Cc2ccccc2)c1	nt	nt	nt	nt	nt	-7
Cc1c(C)c(OC(=O)c2ccccc2)c(Cc2nc3ccccc3s2)c(C)c1O	nt	nt	nt	nt	nt	16
CCc1ccc(CNC(=O)c2cc3cc(S(=O)(=O)N4CCCCC4)ccc3n2C)cc1	13µM*	?	nt	nt	nt	1
CN(C)c1ccc(CNC(=O)CCCN2C(=O)CCn3nc(-c4cn(C)c5ccccc45)cc32)cc1	-19%	?	nt	nt	nt	1
Cc1cc(C)n(/N=C/c2ccccc2O)c(=O)c1	0%	8%	0	2%	-37%	5
COCCCNC(=O)c1cc(-c2ccc(OC)cc2)nc2ccccc12	nt	nt	nt	nt	nt	5
Nc1nc(NCc2ccccc2)sc1C(=O)c1ccc(Cl)cc1	nt	nt	nt	nt	nt	12
CC(=O)c1cccc(NC(=O)Cn2c(C)c3cnn(-c4ccccc4)c(=O)c3c2C)c1	-19%	21µM*	nt	nt	nt	-7
Cc1c(C(=O)NCCSCc2c(F)cccc2Cl)cnn1-c1ccc(F)cc1	26µM*	?	-21	?	1%	5
C/C(=N\NC(=O)CCc1ccccc1)C1C(=O)c2ccccc2C1=O	2.6µM*	1.6µM*	40	2µM*	0.56µM*	-3
C/C(CC(=O)Nc1ccc(N(C)C)cc1)=N\NC(=O)c1ccccn1	15µM*	?	-15	?	?	7
COc1ccc(CNC(=O)Nc2nc(C(N)Cc3ccc(C(F)(F)F)cc3)cs2)cc1 (stereo unspecified)	21µM*	?	?	nt	nt	-4
O=C(Nc1nc(-c2cc(F)ccc2F)cs1)C1=COCCO1	?	18µM*	-13	nt	nt	1
COC(=O)c1ccc(CN(c2ccc(C)cc2)S(=O)(=O)c2ccc3c(c2)OCCO3)o1	16µM*	12µM*	38	-4%	-3%	-4
CCCN(CCC)C(=O)Cn1c(=O)n(-c2ccc(CC)cc2)c(=O)c2ccc(C(=O)NCCc3ccccc3)cc21	7.3µM*	12µM*	nt	nt	nt	1
Cc1cccc(-c2nc(C(N)=O)c3c(n2)n(-c2ccc4c(c2)OCO4)c(=O)n3C)c1	1.8µM*	?	nt	nt	nt	4
COc1ccc(-c2cc(C(=O)N3CC4(C)CC3CC(C)(C)C4)no2)cc1 (stereo unspecified)	?	?	-53*	0%	23%	1
C=CCn1c(SCc2nc3ccccc3o2)nnc1-c1ccc(Cl)cc1	nt	nt	nt	nt	nt	-6
